{"source": "PubChem BioAssay AID1578", "about": "(Sanford-Burnham Center for Chemical Genomics, 2009)", "note": "Where “and” joins values, the source holds several entries; their conditions need not be identical. Equal values may be shown once. About 3,000 (1%) of roughly 290,000 compounds were called active. This is one part of a sample in which actives are shown more often than they occur. Cut-off read from the data, not from the text of the source: active = inhibition mostly above about 36% (no sharp cut-off); inactive = mostly below about 34%."}
{"test": "NOD1 signaling inhibitors, primary screen, cell-based, luminescence, uHTS (AID 1578);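 note: HEK-293T reporter cells stimulated with the NOD1 agonist gamma-tri-DAP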", "settings": "NOD1-driven NF-kB luciferase reporter cells, at 4 µM, hits give high values"}
{"smiles": "COc1ccc(C(=O)/C(C#N)=N/Nc2ccccc2[N+](=O)[O-])cc1", "inhibition": "42.9% (inactive)"}
{"smiles": "CC(=O)C1=C(O)C(=O)N(c2nccs2)C1c1ccccc1", "note": "(stereo unspecified)", "inhibition": "-8.5% (inactive)"}
{"smiles": "CCOc1ccc(S(=O)(=O)NCCSCc2ccco2)cc1", "inhibition": "3.8% (inactive)"}
{"smiles": "COc1ccc(C2c3[nH]c4ccccc4c3CCN2CCCn2cccn2)c(C)c1C", "note": "(stereo unspecified)", "inhibition": "-26.9% (inactive)"}
{"smiles": "N#CC1(c2ccccc2)CCCN1C(=O)c1ccco1", "note": "(stereo unspecified)", "inhibition": "7.3% (inactive)"}
{"smiles": "CCOC(=O)c1c(NC(=O)C(=O)N/N=C/c2ccccc2OC)sc2c1CCCCC2", "inhibition": "7.6% (inactive)"}
{"smiles": "CCOC(=O)N1CCN(C(=O)c2ccc3c(c2)sc2nc(-c4ccc(OC)cc4)cn23)CC1", "inhibition": "-15.5% (inactive)"}
{"smiles": "COc1ccc(C(=O)Nc2cc(C)nn2-c2nc3ccccc3[nH]2)c(OC)c1", "inhibition": "98.7% (active)"}
{"smiles": "Cc1cc2c(cc1S(=O)(=O)Nc1cccc(F)c1)n(C)c(=O)c(=O)n2C", "inhibition": "13.5% (inactive)"}
{"smiles": "C/C(Nc1ccccc1)=C(/C#N)C(N)=O", "inhibition": "-14.6% (inactive)"}
{"smiles": "CC1=CN2C(=N)/C(=C/c3ccc(Sc4ccc(Cl)cc4)o3)C(=O)N=C2S1", "inhibition": "76.7% (active)"}
{"smiles": "COc1ccc(OC)c(NC(=O)c2cc(-c3cc(Cl)ccc3O)n[nH]2)c1", "inhibition": "61.4% (active)"}
{"smiles": "COc1ccc(C2=NN(S(C)(=O)=O)C(c3cccs3)C2)cc1", "note": "(stereo unspecified)", "inhibition": "-16.2% (inactive)"}
{"smiles": "COc1ccc(-c2[nH]ncc2CN2CCC(C(=O)N3CCOCC3)CC2)c(F)c1", "inhibition": "-28.9% (inactive)"}
{"smiles": "COC(=O)c1sccc1NC(=O)CSc1ccccc1NS(=O)(=O)c1ccc(Cl)cc1", "inhibition": "44.2% (inactive)"}
{"smiles": "Cc1nc2ccc(F)cc2cc1C(=O)Nc1ccc(Cl)c(Cl)c1", "inhibition": "-34% (inactive)"}
{"smiles": "O=C(C/C=N/OCc1ccc(Cl)cc1Cl)c1ccc(Cl)cc1", "inhibition": "19.3% (inactive)"}
{"smiles": "Oc1ccc(Nc2ncnc3scc(-c4ccccc4)c23)cc1", "inhibition": "83.6% (active)"}
{"smiles": "C/C(=N\\NC(=O)c1ccncc1)c1ccc(NC(=O)c2ccc(Cl)cc2)cc1", "inhibition": "7% (inactive)"}
{"smiles": "COc1ccc(-c2cc(CNC(=O)CCl)on2)cc1", "inhibition": "54.5% (inactive)"}
{"smiles": "O=C1NC(=O)/C(=C\\c2ccc(OCc3cccc(C(=O)O)c3)c(Cl)c2)N1", "inhibition": "-17.1% (inactive)"}
{"smiles": "CCCNC(=O)c1onc(CSc2nc3ccccc3[nH]2)c1C(=O)NCCC", "inhibition": "11.1% (inactive)"}
{"smiles": "COC(=O)C1CCN(Cc2cn(-c3ccccc3)nc2-c2ccc3c(c2)OCO3)CC1", "inhibition": "-55.9% (inactive)"}
{"smiles": "Cc1ccc(C(=O)N2CCc3ccccc32)o1", "inhibition": "-15.8% (inactive)"}
{"smiles": "O=C(Nc1nc2ccccc2[nH]1)c1ccc(Br)o1", "inhibition": "-21.2% (inactive)"}
{"smiles": "COC(=O)N/N=C(\\C)c1ccc2ccccc2c1OC(F)F", "inhibition": "-30% (inactive)"}
{"smiles": "COc1cccc(N2CCN(C(C)C(=O)NC34CC5CC(CC(C5)C3)C4)CC2)c1", "note": "(stereo unspecified)", "inhibition": "-31.5% (inactive)"}
{"smiles": "Oc1[nH]c2c(Cl)cc(Cl)cc2c1N=NC(=S)NCC1CCCO1", "note": "(stereo unspecified)", "inhibition": "104% (active)"}
{"smiles": "COc1ccc(NC(=S)N2c3ccccc3CC2C)cc1OC", "note": "(stereo unspecified)", "inhibition": "30.4% (active)"}
{"smiles": "CCn1c(-c2ccccc2)c(C(=O)CCl)c2ccccc21", "inhibition": "79.5% (active)"}
{"smiles": "O=C1N2c3ccccc3CCc3cccc(c32)C1(O)C(F)(F)F", "note": "(stereo unspecified)", "inhibition": "-26.6% (inactive)"}
{"smiles": "Cc1cc(N/N=C/c2ccccc2F)nc(NCc2ccccc2)n1", "inhibition": "-2.7% (inactive)"}
{"smiles": "CC(C)(C)c1ccc(/C=C2\\SC(=O)N(CCNC(=O)c3cccc(S(=O)(=O)N4CCOCC4)c3)C2=O)cc1", "inhibition": "74.4% (active)"}
{"smiles": "COC(=O)CC(NS(=O)(=O)c1cccs1)c1ccc2c(c1)OCO2", "note": "(stereo unspecified)", "inhibition": "-20.9% (inactive)"}
{"smiles": "Nc1cc(-c2ccc(Br)cc2)nn1Cc1ccccc1", "inhibition": "46.7% (active)"}
{"smiles": "Cc1oc(-c2ccccc2Cl)nc1CS(=O)CC(=O)NCc1cccs1", "note": "(stereo unspecified)", "inhibition": "-13.9% (inactive)"}
{"smiles": "Cc1ccc(-c2nnn(CC(=O)N(Cc3ccccc3F)C(C(=O)NC3CCCC3)c3ccncc3)n2)o1", "note": "(stereo unspecified)", "inhibition": "-44.1% (inactive)"}
{"smiles": "Cc1cnc(NC(=O)c2nn(C)cc2[N+](=O)[O-])s1", "inhibition": "24.8% (inactive)"}
{"smiles": "N#C/C(=C(/O)CCl)c1nc2c(s1)CCc1ccccc1-2", "inhibition": "78.6% (active)"}
{"smiles": "COc1cc(=O)[nH]c(SCC(=O)Nc2ccc3ccccc3c2)n1", "inhibition": "-28.4% (inactive)"}
{"smiles": "Fc1ccccc1/C=N/NC(=S)Nc1ccc(Cl)cc1Cl", "inhibition": "-13.3% (inactive)"}
{"smiles": "CN(c1cc(=O)n2ccccc2n1)C1CCCCC1", "inhibition": "-27.9% (inactive)"}
{"smiles": "Cc1cc(C(=O)O/N=C(\\N)c2ccc(C(C)(C)C)cc2)no1", "inhibition": "-2.5% (inactive)"}
{"smiles": "CCC(=O)Nc1nc2ccccc2n1CCN(CC)CC", "inhibition": "-9.6% (inactive)"}
{"smiles": "O=C(CSc1ccccc1)NC1=NCCS1", "inhibition": "-5.2% (inactive)"}
{"smiles": "CN(Cc1ccccc1)c1ncnc(N)c1[N+](=O)[O-]", "inhibition": "46% (inactive)"}
{"smiles": "CC(OC(=O)c1ccccc1O)C(=O)Nc1ccc(Cl)cn1", "note": "(stereo unspecified)", "inhibition": "-43.7% (inactive)"}
{"smiles": "Cc1cccc(Cn2c(C)nc3c(N)c(C)c(C)cc32)c1", "inhibition": "-13.6% (inactive)"}
{"smiles": "COC(=O)c1scc(C)c1NC(=O)c1ccc(Cl)cc1", "inhibition": "-13.3% (inactive)"}
{"smiles": "S=C(NC1CCCC1)NC1CCCC1", "inhibition": "2.9% (inactive)"}
{"smiles": "Cc1noc(-c2ccc(Cl)cc2)c1C(=O)O/N=C(\\N)c1ccc(C(C)(C)C)cc1", "inhibition": "84% (active)"}
{"smiles": "Fc1ccc(N=c2ssnc2Cl)c(F)c1", "inhibition": "-14.2% (inactive)"}
{"smiles": "C/C(=C/Cc1c(O)cc2oc(C)cc(=O)c2c1O)COC1OC(CO)C(O)C(O)C1O", "note": "(stereo unspecified)", "inhibition": "-47.3% (inactive)"}
{"smiles": "O=C(COc1ccccc1CNCc1ccccc1)Nc1ccccc1", "inhibition": "-69.5% (inactive)"}
{"smiles": "Cc1cc(C)cc(NCc2ccncc2)c1", "inhibition": "-8.1% (inactive)"}
{"smiles": "N#Cc1cc2ccccc2nc1SCC(=O)NC1CC1", "inhibition": "-32.4% (inactive)"}
{"smiles": "O=c1[nH]ncc2c3ccccc3n(Cc3ccccc3)c12", "inhibition": "36.5% (inactive)"}
{"smiles": "CCOc1ccc(-n2c(-c3ccccc3)nnc2-c2ccccc2)cc1", "inhibition": "8.2% (inactive)"}
{"smiles": "O=C(Nc1cccc(Cl)c1)N(Cc1nc2ccccc2c(=O)[nH]1)Cc1cccs1", "inhibition": "-26.5% (inactive)"}
{"smiles": "CC(=O)Nc1ccc(N=Cc2c(O)ccc3ccccc23)cc1", "inhibition": "-20% (inactive)"}
{"smiles": "N/C(=N\\OCc1ccc([N+](=O)[O-])cc1)c1ccncc1", "inhibition": "-27.7% (inactive)"}
{"smiles": "O=C(/C=C/c1ccccc1)Nc1sc2c(c1C(=O)O)CCC2", "inhibition": "-2.6% (inactive)"}
{"smiles": "Nc1nnnn1/N=C/C=C/c1ccccc1", "inhibition": "10.1% (inactive)"}
{"smiles": "CCSc1nnc(NC(=O)c2cccc(S(=O)(=O)N(C)c3ccccc3)c2)s1", "inhibition": "-5.2% (inactive)"}
{"smiles": "Cc1ccccc1CN1CCc2cc([N+](=O)[O-])ccc21", "inhibition": "58.2% (active)"}
{"smiles": "c1csc(-c2nnc(N3CCOCC3)c3ccccc23)c1", "inhibition": "2.4% (inactive)"}
{"smiles": "FCCCOc1ccc(-c2ccnc(-c3ccccc3)n2)cc1", "inhibition": "-45.6% (inactive)"}
{"smiles": "COc1ccc(OC)c(NC(=O)c2cc(-c3cc(C)ccc3O)n[nH]2)c1", "inhibition": "3.5% (inactive)"}
{"smiles": "CCC(O)C1CCN(C(=O)c2cc(COc3ccc4ncccc4c3)on2)CC1", "note": "(stereo unspecified)", "inhibition": "52.9% (inactive)"}
{"smiles": "O=S(=O)(Nc1cccc(S(=O)(=O)N2CCCCCC2)c1)c1ccccc1", "inhibition": "-11.7% (inactive)"}
{"smiles": "O/C=c1\\ccc2cccc3nc(C(F)(F)F)nc1c23", "inhibition": "38% (active)"}
{"smiles": "CC(C)(C)NC(=O)CSc1nc2[nH]ncc2c(=O)[nH]1", "inhibition": "-22.7% (inactive)"}
{"smiles": "Cc1nc2ccc(NS(=O)(=O)c3ccc(F)cc3)cc2s1", "inhibition": "7.8% (inactive)"}
{"smiles": "NNC(=O)c1cccn(Cc2cccc(C(F)(F)F)c2)c1=O", "inhibition": "-7.3% (inactive)"}
{"smiles": "O=C(N/N=C/c1ccc2cccnc2c1)c1nc2ccccc2c(=O)[nH]1", "inhibition": "-15.6% (inactive)"}
{"smiles": "CCN(CC)c1ccc(/C=c2\\sc3nc4ccccc4n3c2=O)c(O)c1", "inhibition": "33.8% (inactive)"}
{"smiles": "O=C(Nc1ccccc1)c1cc2ccccc2c(=O)s1", "inhibition": "63.7% (active)"}
{"smiles": "Cc1cc(C)cc(NC2=C(N)C(=O)c3ccccc3C2=O)c1", "inhibition": "-4.5% (inactive)"}
{"smiles": "CC(=O)Nc1c(C)cc(S(C)(=O)=O)cc1C", "inhibition": "-12.2% (inactive)"}
{"smiles": "O=C(Nc1cc(-c2ccccc2)[nH]n1)c1ccc(Cl)cc1", "inhibition": "4.7% (inactive) and -2.2% (inactive)"}
{"smiles": "COc1ccccc1OCCCCN1CCC(C)CC1", "inhibition": "-6.9% (inactive)"}
{"smiles": "CC1CCCC(NC(=O)COC(=O)Cc2cn3ccsc3n2)C1C", "note": "(stereo unspecified)", "inhibition": "6.7% (inactive)"}
{"smiles": "Cc1cc(OCC(=O)N2CCN(c3ccccc3)CC2)c2c(C)cc(=O)oc2c1", "inhibition": "-49.6% (inactive)"}
{"smiles": "Cc1ccc2c(Cl)c(C(=O)Nc3cccnc3)sc2c1", "inhibition": "87.9% (active)"}
{"smiles": "COCCN=C1OC(=O)N2C(=O)C3=C4[C@@H](C[C@H]5C(=O)N(c6ccccc6)C(=O)[C@H]5[C@H]4[C@@]12Cc1ccccc1)[C@H]1C(=O)N(c2ccccc2)C(=O)[C@H]1[C@H]3C", "inhibition": "4.5% (inactive)"}
{"smiles": "COc1ccc(C(=O)c2no[n+]([O-])c2C(=O)c2ccc(OC)cc2)cc1", "inhibition": "6.8% (inactive)"}
{"smiles": "COc1ccccc1NC(=O)c1ccccc1Nc1ccccc1", "inhibition": "-5.4% (inactive)"}
{"smiles": "CCCCn1c(SCC(=O)Nc2nnc(C)s2)nc2c1c(=O)n(C)c(=O)n2C", "inhibition": "6.2% (inactive)"}
{"smiles": "Cc1noc(NC(=O)c2ccc(Cl)cc2)c1Cl", "inhibition": "-33% (inactive)"}
{"smiles": "O=C(O)C1CCCN1c1ncccc1[N+](=O)[O-]", "note": "(stereo unspecified)", "inhibition": "-20.8% (inactive)"}
{"smiles": "CCC(NC(=O)c1ccccc1NC(=O)c1ccccc1)C(=O)NNC(=O)c1cccnc1", "note": "(stereo unspecified)", "inhibition": "-7.6% (inactive)"}
{"smiles": "Cc1ccc(CN(C(=O)c2ccc([N+](=O)[O-])cc2)C2CCS(=O)(=O)C2)o1", "note": "(stereo unspecified)", "inhibition": "-50% (inactive)"}
{"smiles": "O=c1c(=Nc2ccccc2O)c(=O)c2ccccc12", "inhibition": "-41.2% (inactive)"}
{"smiles": "Nc1ccc2nc(SCc3ccccc3F)sc2c1", "inhibition": "-8.7% (inactive)"}
{"smiles": "CCOc1ccc(OCc2cccc(C(=O)N3CCCC3)c2)cc1", "inhibition": "-38% (inactive)"}
{"smiles": "CC(C)(C)C(=O)NC(CC(=O)O)c1ccccc1", "note": "(stereo unspecified)", "inhibition": "-18.6% (inactive)"}
{"smiles": "COc1ccc(N(Cc2ccccc2)C(=O)CSc2nnc(Cn3nnc4ccccc43)o2)cc1", "inhibition": "-12.4% (inactive)"}
{"smiles": "CCN1CCN(Cc2ccc(NC(=O)c3ccc(C)c(NC(=O)C(=O)c4c[nH]c5ccccc45)c3)cc2C(F)(F)F)CC1", "inhibition": "67.1% (active)"}
{"smiles": "CC1=Nn2c(nc(-c3ccccc3)c2-c2ccccc2)NC(=O)C1Br", "note": "(stereo unspecified)", "inhibition": "1.4% (inactive)"}
{"smiles": "Cc1cccc(NC(=O)c2cccc(NC(=O)c3ccccc3)c2)n1", "inhibition": "-35.6% (inactive)"}
{"smiles": "COc1ccc(C2CC(c3cccs3)=NN2c2nc(-c3ccccc3)cs2)cc1OC", "note": "(stereo unspecified)", "inhibition": "-16.1% (inactive)"}
